# Source: PubChem BioAssay (NCI)
# About 79,000 compounds went through this panel and 15% of them were active in at least one assay; those are over-represented in the sample as a whole. Unmarked numbers belong to inactive results. Active and inactive are the calls of the source. Cut-off read from the data, not from the text of the source: active = growth inhibition above about 70%; inactive = the rest.
# Tests used:
# [1] = NCI Yeast Anticancer Drug Screen. Data for the wt1 strain (AID 149);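 note: 0% = growth of vehicle-treated wt1 cultures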; details: S. cerevisiae wt1 strain (SPY 50644) growth inhibition, stronger effect = higher value
# Outline: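 The wt1 strain was treated with compounds, and growth was compared with vehicle-treated cultures to give inhibition.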
# [2] = NCI Yeast Anticancer Drug Screen. Data for the rad50EPP+ strain (AID 151);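 note: 0% = growth of vehicle-treated control cultures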; details: S. cerevisiae rad50 mutant strain, stronger effect = higher value
# Outline: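 Read-out is yeast growth inhibition relative to vehicle; cells used were the rad50EPP+ strain.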
# [3] = NCI Yeast Anticancer Drug Screen. Data for the mgt1 strain (AID 153); details: S. cerevisiae mgt1 mutant growth inhibition, stronger effect = higher value
# Outline: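 Measured: inhibition of mgt1 yeast growth by compound, normalized to vehicle-treated cultures.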
# [4] = NCI Yeast Anticancer Drug Screen. Data for the rad50 strain (AID 155);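 note: 0% = growth of vehicle-only cultures of the same strain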; details: S. cerevisiae rad50 strain growth inhibition, stronger effect = higher value
# Outline: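 Cells are treated with compound, grown, and their growth is then scored against vehicle-only cultures of the same repair-deficient yeast strain.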
# [5] = NCI Yeast Anticancer Drug Screen. Data for the mec2-1 strain (AID 157); details: S. cerevisiae mec2-1 strain, stronger effect = higher value
# Outline: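 Using mec2-1 yeast: add compound, measure growth, express inhibition versus vehicle-treated cultures.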
# [6] = NCI Yeast Anticancer Drug Screen. Data for the rad14 strain (AID 159);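 note: 0% = growth of vehicle-treated control cultures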; details: S. cerevisiae rad14 strain growth inhibition, stronger effect = higher value
# Outline: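 Readout: yeast growth inhibition, referenced to vehicle-only cultures. Strain bears a defined alteration in DNA damage repair.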
# [7] = NCI Yeast Anticancer Drug Screen. Data for the sgs1 mgt1 strain (AID 161);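 note: 0% = growth of cultures given vehicle only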; details: S. cerevisiae sgs1 mgt1 strain, stronger effect = higher value
# Outline: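 This yeast growth screen uses a strain with defined DNA-repair lesions; compound-treated growth is compared with vehicle-treated growth.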
# [8] = NCI Yeast Anticancer Drug Screen. Data for the cln2 rad14 strain (AID 165);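 note: 0% = growth equal to vehicle treated cultures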; details: S. cerevisiae cln2 rad14 strain, stronger effect = higher value
# Outline: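 Yeast strain cln2 rad14, bearing defects in cell cycle control and DNA repair, serves as the test system; values reflect growth inhibition compared with vehicle.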
# [9] = NCI Yeast Anticancer Drug Screen. Data for the bub3 strain (AID 167); details: S. cerevisiae bub3 mutant strain, stronger effect = higher value
# Outline: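 Part of a panel of yeast mutants defective in DNA damage repair or cell cycle regulation. Each strain is grown with compound, and inhibition is calculated relative to solvent-treated cultures.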
# [10] = NCI Yeast Anticancer Drug Screen. Data for the wt2 strain (AID 169);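 note: 0% = growth of vehicle-treated yeast cultures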; details: S. cerevisiae wt2 strain growth inhibition, stronger effect = higher value
# Outline: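 Treated yeast vs. vehicle-treated yeast: growth inhibition determined.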
# [11] = NCI Yeast Anticancer Drug Screen. Data for the mlh1 strain (AID 171);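 note: 0% = growth of vehicle-treated control cultures of the same strain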; details: S. cerevisiae mlh1 strain growth inhibition, stronger effect = higher value
# Outline: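 A yeast strain with a defined genetic lesion serves as the test organism. Cultures receive compound or vehicle, and growth is measured.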
# [12] = NCI Yeast Anticancer Drug Screen. Data for the sgs1 strain (AID 173);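 note: 0% = growth of vehicle-only control cultures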; details: S. cerevisiae sgs1 mutant, stronger effect = higher value
# Outline: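 A genetically defined yeast mutant is incubated with the test compound, and its growth is compared to that of the same strain given vehicle.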
# [13] = NCI Yeast Anticancer Drug Screen. Data for the mlh1 rad18 strain (AID 175); details: S. cerevisiae mlh1 rad18 strain growth inhibition, stronger effect = higher value
# Outline: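 Steps: expose repair-defective yeast to compound; measure growth; express inhibition against vehicle-treated controls.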
# [14] = NCI Yeast Anticancer Drug Screen. Data for the rad18 strain (AID 177); details: S. cerevisiae rad18 mutant growth inhibition, stronger effect = higher value
# Outline: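 Measured value is growth inhibition of a yeast strain bearing a DNA repair alteration, referenced to vehicle-treated cells.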
# [15] = at 5.0 µM (retest, dose inferred, filed as 0.5)
# [16] = at 50.0 µM (retest, dose inferred, filed as 5.0)
smiles,measurement,setting,value
O=C1OC(/C=C/c2ccccc2)Sc2ccccc21 (stereo not drawn),growth inhibition,[1]; at 1.2 µM,-3%
same,growth inhibition,[1]; at 3.7 µM,0%
same,growth inhibition,[1]; at 11.0 µM,1%
same,growth inhibition,[1]; at 33.0 µM,2%
same,growth inhibition,[1]; at 100.0 µM,8%
same,growth inhibition,[2]; at 1.2 µM,5%
same,growth inhibition,[2]; at 3.7 µM,5%
same,growth inhibition,[2]; at 11.0 µM,13%
same,growth inhibition,[2]; at 33.0 µM,18%
same,growth inhibition,[2]; at 100.0 µM,23%
same,growth inhibition,[3]; at 1.2 µM,-1%
same,growth inhibition,[3]; at 3.7 µM,2%
same,growth inhibition,[3]; at 11.0 µM,4%
same,growth inhibition,[3]; at 33.0 µM,10%
same,growth inhibition,[3]; at 100.0 µM,44%
same,growth inhibition,[4]; at 1.2 µM,3%
same,growth inhibition,[4]; at 3.7 µM,4%
same,growth inhibition,[4]; [15],-16%
same,growth inhibition,[4]; at 11.0 µM,10%
same,growth inhibition,[4]; at 33.0 µM,14%
same,growth inhibition,[4]; [16],1%
same,growth inhibition,[4]; at 50.0 µM,-0.5%
same,growth inhibition,[4]; at 100.0 µM,27%
same,growth inhibition,[5]; at 1.2 µM,-3%
same,growth inhibition,[5]; at 3.7 µM,-3%
same,growth inhibition,[5]; [15],10%
same,growth inhibition,[5]; at 11.0 µM,0%
same,growth inhibition,[5]; at 33.0 µM,10%
same,growth inhibition,[5]; [16],8%
same,growth inhibition,[5]; at 50.0 µM,29.8%
same,growth inhibition,[5]; at 100.0 µM,24%
same,growth inhibition,[6]; at 1.2 µM,1%
same,growth inhibition,[6]; at 3.7 µM,0%
same,growth inhibition,[6]; at 11.0 µM,4%
same,growth inhibition,[6]; at 33.0 µM,12%
same,growth inhibition,[6]; at 100.0 µM,23%
same,growth inhibition,[7]; [15],3%
same,growth inhibition,[7]; [16],7%
same,growth inhibition,[7]; at 50.0 µM,30.9%
same,growth inhibition,[8]; [15],-34%
same,growth inhibition,[8]; [16],-47%
same,growth inhibition,[8]; at 50.0 µM,-26.9%
same,growth inhibition,[9]; at 1.2 µM,5%
same,growth inhibition,[9]; at 3.7 µM,11%
same,growth inhibition,[9]; [15],7%
same,growth inhibition,[9]; at 11.0 µM,33%
same,growth inhibition,[9]; at 33.0 µM,46%
same,growth inhibition,[9]; [16],50%
same,growth inhibition,[9]; at 50.0 µM,89.3% (active)
same,growth inhibition,[9]; at 100.0 µM,62%
same,growth inhibition,[10]; at 1.2 µM,-2%
same,growth inhibition,[10]; at 3.7 µM,-8%
same,growth inhibition,[10]; at 11.0 µM,-2%
same,growth inhibition,[10]; at 33.0 µM,1%
same,growth inhibition,[10]; at 100.0 µM,10%
same,growth inhibition,[11]; at 1.2 µM,1%
same,growth inhibition,[11]; at 3.7 µM,3%
same,growth inhibition,[11]; at 11.0 µM,7%
same,growth inhibition,[11]; at 33.0 µM,12%
same,growth inhibition,[11]; at 100.0 µM,26%
same,growth inhibition,[12]; at 1.2 µM,0%
same,growth inhibition,[12]; at 3.7 µM,2%
same,growth inhibition,[12]; at 11.0 µM,6%
same,growth inhibition,[12]; at 33.0 µM,12%
same,growth inhibition,[12]; at 100.0 µM,25%
same,growth inhibition,[13]; [15],11%
same,growth inhibition,[13]; [16],27%
same,growth inhibition,[13]; at 50.0 µM,32.9%
same,growth inhibition,[14]; at 1.2 µM,1%
same,growth inhibition,[14]; at 3.7 µM,4%
same,growth inhibition,[14]; at 11.0 µM,7%
same,growth inhibition,[14]; at 33.0 µM,19%
same,growth inhibition,[14]; at 100.0 µM,43%
